Experimental findings from PubChem BioAssay (NCI) are described below.

This is part of a sample that, as a whole, favours compounds with a hit. Of some 83,000 tested, about 20% had one in any assay.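 Compound tested at a single concentration for 48 hours in 96-well plates; a percent growth value below 10 was scored as active.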 Values without a mark were called inactive. The source made the active and inactive calls.

Some test systems named below: NCI-H23 lung; NCI-H226 lung; NCI-H322M lung; HOP-62 NSCLC; NCI-H460 lung; HOP-92 NSCLC; NCI-H522 lung; A549/ATCC NSCLC; 786-0 renal; COLO 205 colon; DU-145 prostate; K-562 leukemia; MALME-3M melanoma; MDA-MB-231 breast; RXF 393 renal; SF-268 CNS; SF-295 CNS; SF-539 CNS; UACC-257 melanoma; M14 melanoma.
Assay in all cases: NCI-60 one-dose screen, 48 h (100 = growth as untreated, 0 = no growth, -100 = all killed)
Common to all, as to conditions: 10 µM unless noted

As for `COc1ccc(-c2ccc3ncc4c(c3c2)n(-c2ccc(N3CCNCC3)c(C(F)(F)F)c2)c(=O)n4C)cn1`, the growth was -71.6% (active) with NCI-H23 lung; -66.4% (active) in the assay with NCI-H226 lung; -89.6% (active) with NCI-H322M lung; -72% (active) in the assay on HOP-62 NSCLC; -82.9% (active) with NCI-H460 lung; -83.2% (active) in the assay on HOP-92 NSCLC. Also, the growth is -61.7% (active) in the assay with NCI-H522 lung; -83.2% (active) with A549/ATCC NSCLC; -81.1% (active) in the assay with 786-0 renal; -73.9% (active) with COLO 205 colon; -89.4% (active) in the assay on DU-145 prostate; -48.2% (active) in the assay on K-562 leukemia. Further, the growth in the assay on MALME-3M melanoma is -75.3% (active); in the assay with MDA-MB-231 breast, -77.4% (active); in the assay on RXF 393 renal, -83.2% (active); in the assay on SF-268 CNS, -76.3% (active); in the assay on SF-295 CNS it was -91.8% (active); in the assay with SF-539 CNS, -84.7% (active). Further, the growth with UACC-257 melanoma was -72.2% (active).

On to `Clc1ccc2c(NCCCNCc3ccc4c(c3)OCO4)ccnc2c1`, for which the growth with NCI-H23 lung is 72.7%; in the assay on NCI-H226 lung, 80.1%; with NCI-H322M lung, 71.8%; in the assay with HOP-62 NSCLC, 42.7%; with NCI-H460 lung, 60.5%; with HOP-92 NSCLC, 47.4%. The growth in the assay with NCI-H522 lung was 20.1%; in the assay with A549/ATCC NSCLC, 51.2%; in the assay on 786-0 renal, 66.8%; in the assay on COLO 205 colon, -56.6% (active); in the assay on DU-145 prostate, 58.1%; in the assay on K-562 leukemia, -10.9% (active). Further, the growth was -69.6% (active) in the assay with MALME-3M melanoma; 12.9% with MDA-MB-231 breast; 19% in the assay on RXF 393 renal; 62% with SF-268 CNS; 59.8% in the assay with SF-295 CNS; -86.7% (active) with SF-539 CNS.

In the case of `COC1CCC(N2C(=O)CNc3ncc(-c4ccc(C(C)(C)O)nc4)nc32)CC1` (centres undefined), the growth was 15.8% in the assay with NCI-H23 lung; 8.08% (active) in the assay on NCI-H226 lung; -5.65% (active) with NCI-H322M lung; 5.54% (active) in the assay with HOP-62 NSCLC; 12.4% in the assay on NCI-H460 lung; -12% (active) in the assay on HOP-92 NSCLC. Also, the growth is -10.3% (active) with NCI-H522 lung; 2.75% (active) with A549/ATCC NSCLC; 6.56% (active) in the assay on 786-0 renal; -7.31% (active) with COLO 205 colon; 4.44% (active) in the assay with DU-145 prostate; 4.22% (active) in the assay with K-562 leukemia. The growth is -17.6% (active) in the assay with MALME-3M melanoma; 14.2% in the assay on MDA-MB-231 breast; -28.5% (active) with RXF 393 renal; 18.5% with SF-268 CNS; -15.4% (active) in the assay with SF-295 CNS; -21.9% (active) with SF-539 CNS. Further, the growth with UACC-257 melanoma is -15.8% (active).

In the case of `CN1CCN(CC(=O)Nc2ccc(-c3nc4ccccc4s3)cc2)CC1`, the growth in the assay with NCI-H23 lung is 82.2%; with NCI-H226 lung it was 96.2%; with NCI-H322M lung it was 77.9%; in the assay with HOP-62 NSCLC, 87.3%; with NCI-H460 lung it was 84.7%; with HOP-92 NSCLC, 35.7%. The growth in the assay on NCI-H522 lung is 58.9%; in the assay with A549/ATCC NSCLC, 88.6%; in the assay with 786-0 renal, 78.7%; in the assay with COLO 205 colon it was 39.7%; in the assay with DU-145 prostate, 85.2%; with K-562 leukemia, 41.8%. Besides, the growth is 98.3% with MALME-3M melanoma; 59.8% in the assay with MDA-MB-231 breast; 54.3% in the assay with RXF 393 renal; 83% with SF-268 CNS; 91.1% in the assay with SF-295 CNS; -31.9% (active) with SF-539 CNS. The growth with UACC-257 melanoma was 105%; in the assay with M14 melanoma, 67.6%.

Take `Nc1nc(N)c2nc(-c3cccc(O)c3)c(-c3cccc(O)c3)nc2n1`: the growth in the assay on NCI-H23 lung is 82.5%; with NCI-H226 lung it was 78.5%; in the assay on NCI-H322M lung, 47%; in the assay with HOP-62 NSCLC, 54.1%; in the assay on NCI-H460 lung, 92.8%; in the assay with HOP-92 NSCLC it was 49.5%. Besides, the growth in the assay on NCI-H522 lung was 49.3%; with A549/ATCC NSCLC, 75.1%; in the assay on 786-0 renal, 65.7%; in the assay on COLO 205 colon it was 79%; in the assay on DU-145 prostate, 80.8%; in the assay on K-562 leukemia it was 28.5%. Moreover, the growth with MALME-3M melanoma is 91.3%; in the assay with MDA-MB-231 breast, 96.5%; in the assay with RXF 393 renal it was 70.8%; in the assay on SF-268 CNS it was 58.2%; with SF-295 CNS it was 89.8%; in the assay on SF-539 CNS, 81.7%. Further, the growth with UACC-257 melanoma was 65.4%; with M14 melanoma, 87.5%.

In the case of `Cn1cnc(-c2cc3nccc(Oc4ccc(NC(=S)NC(=O)Cc5ccccc5)cc4F)c3s2)c1`, the growth in the assay on NCI-H23 lung is 72.5%; in the assay on NCI-H226 lung, 54.5%; in the assay with NCI-H322M lung it was 108%; in the assay on HOP-62 NSCLC, 78.9%; in the assay on NCI-H460 lung, 93.5%; in the assay on HOP-92 NSCLC it was 50.2%. The growth was 41.5% in the assay with NCI-H522 lung; 53.9% in the assay with A549/ATCC NSCLC; 98.1% in the assay with 786-0 renal; 89% in the assay with COLO 205 colon; 104% with DU-145 prostate; 6.69% (active) with K-562 leukemia. For the same compound, the growth with MALME-3M melanoma is 86.3%; in the assay with MDA-MB-231 breast it was 81.2%; in the assay on RXF 393 renal, 87.1%; with SF-268 CNS, 84.3%; in the assay with SF-295 CNS, 52.5%; in the assay on SF-539 CNS it was 58.7%. For the same compound, the growth in the assay on UACC-257 melanoma was 60.5%; with M14 melanoma it was 96.5%.

Regarding `O=C1NC(=O)/C(=C/c2ccc3nccc(-c4ccncc4)c3c2)S1`, the growth in the assay with NCI-H23 lung is -17.4% (active); in the assay with NCI-H226 lung, -54.5% (active); in the assay with NCI-H322M lung, -50.8% (active); with HOP-62 NSCLC, -36.1% (active); in the assay with NCI-H460 lung it was -2.65% (active); in the assay on HOP-92 NSCLC, -41.1% (active). Besides, the growth in the assay on NCI-H522 lung was -95.6% (active); in the assay on A549/ATCC NSCLC, -51.8% (active); with 786-0 renal, -41.6% (active); in the assay with COLO 205 colon, -56.6% (active); in the assay on DU-145 prostate, 2.86% (active); in the assay with K-562 leukemia it was 5.97% (active). The growth with MALME-3M melanoma is -42.7% (active); in the assay with MDA-MB-231 breast it was -13.3% (active); in the assay with RXF 393 renal, -74.2% (active); with SF-268 CNS, -11.5% (active); in the assay on SF-295 CNS it was -48.2% (active); with SF-539 CNS, -61.5% (active). Besides, in the assay on UACC-257 melanoma, the growth was -33.5% (active).

As to `CO[C@H]1C[C@@H]2CC[C@@H](C)[C@@](O)(O2)C(=O)C(=O)N2CCCC[C@H]2C(=O)O[C@H]([C@H](C)C[C@@H]2CC[C@@H](OCCO)[C@H](OC)C2)CC(=O)[C@H](C)/C=C(\C)[C@@H](O)[C@H](OC)C(=O)[C@H](C)C[C@H](C)\C=C/C=C/C=C/1C`, the growth was 54.9% in the assay on NCI-H23 lung; 48.7% in the assay with NCI-H226 lung; 44.9% in the assay on NCI-H322M lung; 41.2% in the assay on HOP-62 NSCLC; 43.2% in the assay on NCI-H460 lung; 45.7% in the assay with HOP-92 NSCLC. For the same compound, the growth is 48.7% with NCI-H522 lung; 44.6% in the assay on A549/ATCC NSCLC; 52.6% in the assay with 786-0 renal; 55.8% in the assay on COLO 205 colon; 50.8% in the assay on DU-145 prostate; 42.9% in the assay with K-562 leukemia. The growth is 36.6% in the assay with MALME-3M melanoma; 63.1% with MDA-MB-231 breast; 5.21% (active) with RXF 393 renal; 51.6% in the assay with SF-268 CNS; 26.3% in the assay on SF-295 CNS; 41.8% in the assay on SF-539 CNS. The growth in the assay on UACC-257 melanoma was 61%.
